Assay results: PubChem BioAssay
Active and inactive are the calls of the source.

Assays:
[1] = tested on: PRMT1 (protein arginine N-methyltransferase 1); test: small molecules binding arginine methyltransferase PRMT1 – biochemical, small-molecule microarray, 635 nm fluorescence, primary screen (AID 1088); conditions: higher = more signal;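 further: binding of Prmt1 protein to compounds spotted on small-molecule microarray slides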
[2] = growth effects on S. cerevisiae YJM789 – YJM789 clinical isolate, OD600, 24 h, basal, primary screen (AID 1089); conditions: higher = more signal, called active from +8 up or from −8 down;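 further: growth of clinical yeast isolate S. cerevisiae YJM 789 seeded 1000 cells per well; test concentration not given here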
[3] = S. pombe growth modifiers, basal conditions – strain 972, OD600, 24 h, no modulator, primary screen (AID 1090);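 further: basal condition with compound alone and no growth modifier present; test concentration not given here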; conditions: S. pombe 972 growth, higher = more signal, called active from +8 up or from −8 down
[4] = budding yeast growth modifiers under rapamycin – strain BY4716, OD600, 96 h, primary screen (AID 1091); further: test concentration not given here; conditions: S. cerevisiae BY4716 + rapamycin, higher = more signal, called active from +8 up or from −8 down
[5] = target: Torsin-1A-interacting protein 2 (Homo sapiens) (UniProt Q8NFQ8); test: small molecules binding lysate-expressed LULL1 – cell lysate, human LULL1 lysate, 635/667 nm fluorescence, primary screen (AID 1092); conditions: small-molecule microarray, hLULL1 lysate binding, 635 nm fluorescence; higher = more signal;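 further: probe is lysate of COS7 cells overexpressing human LULL1; score merges per-feature 667 nm fluorescence with signal-to-noise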
Chain of Torsin-1A-interacting protein 2 (Homo sapiens) (Q8NFQ8 whole entry, looked up): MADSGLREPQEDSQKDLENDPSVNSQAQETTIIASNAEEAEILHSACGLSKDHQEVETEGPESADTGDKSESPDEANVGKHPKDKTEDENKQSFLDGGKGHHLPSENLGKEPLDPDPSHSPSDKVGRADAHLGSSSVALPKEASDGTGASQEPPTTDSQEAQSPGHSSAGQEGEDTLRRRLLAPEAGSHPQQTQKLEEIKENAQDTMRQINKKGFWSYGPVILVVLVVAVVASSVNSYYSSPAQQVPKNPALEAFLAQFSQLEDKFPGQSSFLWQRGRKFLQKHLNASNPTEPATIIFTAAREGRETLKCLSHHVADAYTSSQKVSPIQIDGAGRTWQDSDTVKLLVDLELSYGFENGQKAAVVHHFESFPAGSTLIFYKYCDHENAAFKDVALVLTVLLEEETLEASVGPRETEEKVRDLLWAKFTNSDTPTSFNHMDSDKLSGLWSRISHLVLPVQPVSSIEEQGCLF

[6] = optical density change of DRC41 E. coli – strain DRC41, OD650, 24 h, E. coli filamentation project, primary screen (AID 1093);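 further: MC1000 strain lacking acrAB efflux and sulA so SOS filamentation is blocked; test concentration not given here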; conditions: E. coli DRC41 growth, higher = more signal, called active from +8 up or from −8 down
[7] = probe aLefty2 binding to arrayed compounds – biochemical, biotinylated probe, 635/667 nm fluorescence, primary screen (AID 1094); conditions: small-molecule microarray, higher = more signal;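 further: score merges spot fluorescence near 667 nm with spot signal-to-noise ratio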
[8] = tested on: Noggin (protein binding on small-molecule microarray); test: small molecules binding Noggin protein – biochemical, 635/667 nm fluorescence, primary screen (AID 1095); conditions: 635 nm fluorescence, higher = more signal;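 further: score merges 667 nm feature fluorescence with signal to noise over triplicate slides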
[9] = target: Neurogenic locus notch homolog protein 3 (Homo sapiens) (UniProt Q9UM47); test: small molecules binding NOTCH3 protein – biochemical, 635/667 nm fluorescence, primary screen (AID 1096); conditions: small-molecule microarray, 635 nm fluorescence, higher = more signal
Chain of Neurogenic locus notch homolog protein 3 (Homo sapiens) (Q9UM47 whole entry, looked up): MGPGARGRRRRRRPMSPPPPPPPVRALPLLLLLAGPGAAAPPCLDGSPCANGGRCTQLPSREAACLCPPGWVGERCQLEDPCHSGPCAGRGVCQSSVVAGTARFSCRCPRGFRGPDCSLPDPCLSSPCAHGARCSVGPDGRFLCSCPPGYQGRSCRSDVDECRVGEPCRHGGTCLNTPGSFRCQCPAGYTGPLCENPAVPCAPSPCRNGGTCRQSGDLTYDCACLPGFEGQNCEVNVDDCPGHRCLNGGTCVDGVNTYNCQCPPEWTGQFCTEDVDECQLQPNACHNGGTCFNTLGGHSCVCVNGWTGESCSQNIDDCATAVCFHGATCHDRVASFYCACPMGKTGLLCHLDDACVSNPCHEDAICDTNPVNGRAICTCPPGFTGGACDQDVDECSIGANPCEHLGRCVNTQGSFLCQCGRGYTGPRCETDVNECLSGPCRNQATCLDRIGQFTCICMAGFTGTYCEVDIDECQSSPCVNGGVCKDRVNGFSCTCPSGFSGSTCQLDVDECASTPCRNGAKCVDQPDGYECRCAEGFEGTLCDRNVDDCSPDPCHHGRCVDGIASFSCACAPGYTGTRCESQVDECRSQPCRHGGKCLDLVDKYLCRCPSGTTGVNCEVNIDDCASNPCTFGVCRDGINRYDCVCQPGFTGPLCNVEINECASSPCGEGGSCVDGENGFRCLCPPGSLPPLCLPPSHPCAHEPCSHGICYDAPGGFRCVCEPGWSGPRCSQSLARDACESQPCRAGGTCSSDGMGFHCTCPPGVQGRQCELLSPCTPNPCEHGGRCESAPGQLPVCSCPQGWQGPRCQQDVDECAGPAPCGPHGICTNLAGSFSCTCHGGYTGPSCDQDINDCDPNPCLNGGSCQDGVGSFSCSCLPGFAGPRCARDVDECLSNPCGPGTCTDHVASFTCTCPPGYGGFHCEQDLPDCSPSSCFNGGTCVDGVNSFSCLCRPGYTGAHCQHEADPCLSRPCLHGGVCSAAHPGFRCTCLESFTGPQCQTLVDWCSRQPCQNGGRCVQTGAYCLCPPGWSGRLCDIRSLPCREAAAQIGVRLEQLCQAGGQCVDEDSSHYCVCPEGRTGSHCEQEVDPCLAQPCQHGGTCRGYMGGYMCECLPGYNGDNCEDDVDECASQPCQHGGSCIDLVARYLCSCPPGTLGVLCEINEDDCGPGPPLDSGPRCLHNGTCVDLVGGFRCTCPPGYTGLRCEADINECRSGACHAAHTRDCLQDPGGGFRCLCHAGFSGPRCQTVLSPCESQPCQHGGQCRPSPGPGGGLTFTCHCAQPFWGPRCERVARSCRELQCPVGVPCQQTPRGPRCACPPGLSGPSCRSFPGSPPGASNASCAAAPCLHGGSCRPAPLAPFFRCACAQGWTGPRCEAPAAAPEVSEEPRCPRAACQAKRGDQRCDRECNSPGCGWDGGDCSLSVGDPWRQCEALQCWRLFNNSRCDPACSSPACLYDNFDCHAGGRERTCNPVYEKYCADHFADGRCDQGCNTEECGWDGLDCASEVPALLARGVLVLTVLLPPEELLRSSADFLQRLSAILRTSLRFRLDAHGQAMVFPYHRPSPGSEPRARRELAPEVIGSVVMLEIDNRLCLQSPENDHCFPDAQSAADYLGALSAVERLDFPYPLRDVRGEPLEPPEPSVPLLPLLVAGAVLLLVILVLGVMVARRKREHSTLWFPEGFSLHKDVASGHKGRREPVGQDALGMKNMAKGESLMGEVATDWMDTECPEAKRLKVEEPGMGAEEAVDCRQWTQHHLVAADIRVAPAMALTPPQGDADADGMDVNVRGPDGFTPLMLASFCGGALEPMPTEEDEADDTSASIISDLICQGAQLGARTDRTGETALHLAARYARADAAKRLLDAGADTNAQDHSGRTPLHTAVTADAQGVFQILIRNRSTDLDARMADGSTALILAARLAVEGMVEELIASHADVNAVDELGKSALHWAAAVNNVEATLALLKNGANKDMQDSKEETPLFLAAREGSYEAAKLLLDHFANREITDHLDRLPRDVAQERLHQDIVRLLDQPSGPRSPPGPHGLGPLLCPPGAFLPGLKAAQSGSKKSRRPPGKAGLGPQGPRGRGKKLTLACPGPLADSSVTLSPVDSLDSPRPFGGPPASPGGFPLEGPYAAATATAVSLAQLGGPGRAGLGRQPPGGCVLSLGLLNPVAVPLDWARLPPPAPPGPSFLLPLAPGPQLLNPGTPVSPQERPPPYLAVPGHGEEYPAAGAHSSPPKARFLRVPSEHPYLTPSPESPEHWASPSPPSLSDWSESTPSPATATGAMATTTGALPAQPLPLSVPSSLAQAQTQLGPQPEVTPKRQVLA

[10] = probe aEGFR binding to arrayed compounds – biochemical, biotinylated probe, 635/667 nm fluorescence, primary screen (AID 1097); conditions: small-molecule microarray, higher = more signal;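 further: probe is a biotinylated anti-EGFR antibody binding compounds printed on slides; score combines fluorescence near 667 nm and signal to noise of each spot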
[11] = tested on: Plasmodium falciparum Sir2 (PF13_0152, Sir2A); test: Plasmodium falciparum Sir2A binding compounds – biochemical, small-molecule microarray, 635 nm fluorescence, primary screen (AID 1098); conditions: fluorescence 635 nm, higher = more signal;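 further: score merges spot fluorescence intensity with its signal-to-noise ratio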
[12] = probe aDKK1 binding to arrayed compounds – biochemical, biotinylated probe, 635/667 nm fluorescence, primary screen (AID 1099); conditions: small-molecule microarray, higher = more signal;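 further: score merges 667nm spot fluorescence with signal to noise across triplicate slides; reference of the scale not given here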
[13] = probe aCHRDL2 binding to arrayed compounds – biochemical, biotinylated probe, 635/667 nm fluorescence, primary screen (AID 1100); conditions: small-molecule microarray, higher = more signal
[14] = change in splice reporter luminescence, either direction, cell-based, HEK293, spliceosome inhibition project, primary screen (AID 1101); conditions: HEK293 splicing luciferase reporter, 24 h, higher = more signal, called active from +8 up or from −8 down;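 further: HEK293 cells carrying a splicing-competent luciferase reporter gene; test concentration not given here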
[15] = target: Fibroblast growth factor 10 (Homo sapiens) (UniProt O15520); test: compounds binding fibroblast growth factor 10 – biochemical, small-molecule microarray, 635 nm fluorescence, primary screen (AID 1102); conditions: FGF10 binding, fluorescence 635 nm, higher = more signal
Chain of Fibroblast growth factor 10 (Homo sapiens) (O15520 whole entry, looked up): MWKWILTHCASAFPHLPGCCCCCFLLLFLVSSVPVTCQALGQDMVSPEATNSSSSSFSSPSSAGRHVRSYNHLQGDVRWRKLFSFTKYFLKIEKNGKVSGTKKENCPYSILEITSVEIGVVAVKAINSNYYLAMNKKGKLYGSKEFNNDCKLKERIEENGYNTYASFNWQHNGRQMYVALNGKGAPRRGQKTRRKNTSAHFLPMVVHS

[16] = tested on: glycogen synthase kinase-3 (GSK3A per assay name; protocol says GSK3B); test: compounds binding glycogen synthase kinase-3 – biochemical, small-molecule microarray, 635 nm fluorescence, GSK3A, primary screen (AID 1103); conditions: fluorescence 635 nm, higher = more signal; further: the record names both GSK3A and GSK3B
[17] = target: Epidermal growth factor receptor (Homo sapiens) (UniProt P00533); test: compounds binding epidermal growth factor receptor – biochemical, small-molecule microarray, 635 nm fluorescence, primary screen (AID 1104); conditions: EGFR binding, higher = more signal;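 further: score merges 667 nm emission intensity with spot signal to noise over triplicate slides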
Chain of Epidermal growth factor receptor (Homo sapiens) (P00533 whole entry, looked up): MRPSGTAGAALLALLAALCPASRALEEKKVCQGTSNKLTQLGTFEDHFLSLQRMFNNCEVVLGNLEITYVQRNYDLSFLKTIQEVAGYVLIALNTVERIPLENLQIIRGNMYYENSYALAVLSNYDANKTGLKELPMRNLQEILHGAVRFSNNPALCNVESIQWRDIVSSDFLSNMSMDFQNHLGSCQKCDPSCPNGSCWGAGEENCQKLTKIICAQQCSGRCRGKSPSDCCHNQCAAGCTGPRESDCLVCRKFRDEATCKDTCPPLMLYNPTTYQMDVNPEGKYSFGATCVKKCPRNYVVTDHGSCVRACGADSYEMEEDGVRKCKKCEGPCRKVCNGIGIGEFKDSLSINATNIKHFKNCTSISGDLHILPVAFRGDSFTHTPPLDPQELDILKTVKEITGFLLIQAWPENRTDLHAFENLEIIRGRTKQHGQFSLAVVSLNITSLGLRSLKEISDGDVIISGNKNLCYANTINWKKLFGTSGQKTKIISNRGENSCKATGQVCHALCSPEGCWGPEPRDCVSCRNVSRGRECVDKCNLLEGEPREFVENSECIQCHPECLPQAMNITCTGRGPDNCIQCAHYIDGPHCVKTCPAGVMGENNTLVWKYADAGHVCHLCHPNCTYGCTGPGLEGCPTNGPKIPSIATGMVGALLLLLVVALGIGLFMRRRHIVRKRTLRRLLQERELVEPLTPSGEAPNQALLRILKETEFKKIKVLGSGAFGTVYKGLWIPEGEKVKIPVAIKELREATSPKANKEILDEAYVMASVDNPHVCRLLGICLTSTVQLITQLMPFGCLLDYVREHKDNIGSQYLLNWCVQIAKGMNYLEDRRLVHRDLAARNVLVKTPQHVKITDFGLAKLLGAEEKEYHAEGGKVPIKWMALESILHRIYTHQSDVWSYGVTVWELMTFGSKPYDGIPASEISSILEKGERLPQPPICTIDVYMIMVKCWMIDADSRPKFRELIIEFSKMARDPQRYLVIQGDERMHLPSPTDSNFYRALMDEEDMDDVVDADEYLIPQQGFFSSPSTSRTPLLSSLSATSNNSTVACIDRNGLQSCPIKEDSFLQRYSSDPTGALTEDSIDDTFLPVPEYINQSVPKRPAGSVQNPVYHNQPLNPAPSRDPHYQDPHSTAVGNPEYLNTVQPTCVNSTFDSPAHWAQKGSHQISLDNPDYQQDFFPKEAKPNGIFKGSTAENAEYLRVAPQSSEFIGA

[18] = target: Follistatin-related protein 3 (Homo sapiens) (UniProt O95633); test: compounds binding follistatin-related protein 3 – biochemical, small-molecule microarray, 635 nm fluorescence, primary screen (AID 1105); conditions: FSTL3 binding, higher = more signal;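 further: score merges emission near 667 nm and signal to noise per printed spot across three slides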
Chain of Follistatin-related protein 3 (Homo sapiens) (O95633 whole entry, looked up): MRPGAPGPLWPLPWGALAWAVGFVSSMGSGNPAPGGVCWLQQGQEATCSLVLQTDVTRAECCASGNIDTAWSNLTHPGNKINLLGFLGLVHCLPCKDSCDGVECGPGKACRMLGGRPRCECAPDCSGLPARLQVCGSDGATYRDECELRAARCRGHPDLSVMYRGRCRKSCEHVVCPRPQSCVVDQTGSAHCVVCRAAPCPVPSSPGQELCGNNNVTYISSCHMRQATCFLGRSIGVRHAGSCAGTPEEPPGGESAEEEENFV

[19] = target: Dickkopf-related protein 1 (Homo sapiens) (UniProt O94907); test: small molecules binding DKK1 protein – biochemical, small-molecule microarray, 635 nm fluorescence scan, primary screen (AID 1106); conditions: higher = more signal;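 further: score merges emission near 667 nm with signal to noise over three replicate slides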
Chain of Dickkopf-related protein 1 (Homo sapiens) (O94907 whole entry, looked up): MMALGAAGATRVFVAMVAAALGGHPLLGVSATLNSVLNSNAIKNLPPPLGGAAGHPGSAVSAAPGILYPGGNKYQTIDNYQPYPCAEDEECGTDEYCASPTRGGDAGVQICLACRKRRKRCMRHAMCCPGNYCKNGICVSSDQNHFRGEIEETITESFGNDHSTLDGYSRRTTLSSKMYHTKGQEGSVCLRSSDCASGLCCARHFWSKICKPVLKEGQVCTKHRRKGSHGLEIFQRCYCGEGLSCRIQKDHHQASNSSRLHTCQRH

[20] = tested on: Inhibin beta A chain (activin A); test: small molecules binding activin A – biochemical, small-molecule microarray, 635 nm fluorescence scan, primary screen (AID 1107); conditions: INHBA, higher = more signal;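 further: mouse activin A protein probed at 4.33 µg/mL on printed slides; score merges bound-protein fluorescence near 667 nm with spot signal-to-noise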

| Structure (SMILES) | composite z-score [1] | z-score [2] | z-score [3] | z-score [4] | composite z-score [5] | z-score [6] | composite z-score [7] | composite z-score [8] | composite z-score [9] | composite z-score [10] | composite z-score [11] | composite z-score [12] | composite z-score [13] | z-score [14] | composite z-score [15] | composite z-score [16] | composite z-score [17] | composite z-score [18] | composite z-score [19] | composite z-score [20] |
| --- | --- | --- | --- | --- | --- | --- | --- | --- | --- | --- | --- | --- | --- | --- | --- | --- | --- | --- | --- | --- |
| COc1ccc(CCNC(=O)[C@@H]2c3ccccc3C(=O)N(c3ccc(C)cn3)[C@H]2c2ccc(CO)cc2)cc1 | 0.11 | -1.5 (inactive) | -0.436 (inactive) | -1.15 (inactive) | 3.23 | 0.604 (inactive) | 0.121 | -1.16 | -1.21 | -0.404 | 1.73 | 0.263 | 1.19 | -0.403 (inactive) | -1.06 | -0.37 | -1.68 | -1.16 | -2.4 | -0.082 |
| CCOC(=O)C[C@H]1[C@H](OC(=O)c2ccc(C(=O)c3ccccc3)cc2)[C@@H](NC(=O)c2ccc(-c3ccccc3)cc2)c2cc(OCCCO)ccc2N1C(=O)c1ccc2ccccc2n1 | 1.44 | -1.05 (inactive) | 0.0048 (inactive) | 0.276 (inactive) | 2.29 | 1.44 (inactive) | -0.19 | 0.609 | 1 | -0.109 | 1.02 | -0.301 | -0.432 | -0.784 (inactive) | 1.29 | 0.838 | 0.519 | 0.775 | 0.606 | 0.23 |
| CC(C)CON=C1[C@H]2CCn3c(=O)n(-c4ccccc4)c(=O)n3[C@H]2[C@H](O)[C@@H]2O[C@H]12 | -0.317 | -0.476 (inactive) | 0.0606 (inactive) | -0.369 (inactive) | -0.381 | 0.343 (inactive) | -0.149 | 0.302 | 0.837 | -0.228 | 0.734 | -0.217 | -0.481 | -0.271 (inactive) | 0.229 | 0.298 | 0.481 | 0.532 | 1.2 | -0.0603 |
| O=C1[C@H]2[C@H]3[C@H](O)[C@H](O)CC(=NOC[C@@H](O)COCc4ccco4)[C@H]3CC[C@H]2C(=O)N1c1cccc(Oc2ccccc2)c1 | -0.267 | -0.19 (inactive) | 0.549 (inactive) | -0.502 (inactive) | -0.306 | 0.354 (inactive) | -0.172 | 1.55 | -0.413 | -0.174 | 0.846 | -0.317 | 0.166 | -0.716 (inactive) | -0.86 | -0.686 | -0.249 | -0.65 | -0.547 | 0.624 |
| CN1C(=O)C2C=CC(C(O)C(c3ccccc3)c3ccccc3)N(NC(=O)OC(C)(C)C)C2C1=O (stereo not given) | 1.42 | -1.79 (inactive) | -4.38 (inactive) | -0.512 (inactive) | 3.35 | -0.805 (inactive) | 0.59 | -0.168 | 1.09 | 0.311 | 1.46 | 1.21 | 1.22 | 1.71 (inactive) | 1.03 | 1.12 | 0.341 | 1.24 | 0.452 | -0.109 |
